# Test results taken from PubChem BioAssay AID2524 (Sanford-Burnham Center for Chemical Genomics, 2010).
# In all, about 330,000 compounds went through this assay and about 540 (0.16%) were called active.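 Rule for the calls: active = activation factor of the enzyme at least 2-fold when tested at 20 µM; inactive = the rest.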 What follows is part of a selection rich in actives, with near analogues and random picks from the rest.
# Biological target: Intestinal-type alkaline phosphatase (Homo sapiens) (UniProt P09923)
# Test: enzymatic activation of intestinal alkaline phosphatase – biochemical, luminescence, uHTS, primary screen (AID 2524)
# Settings: purified human IAP, CDP-Star luminescence, 30 min; at 10 µM; active compounds read high; 1 = vehicle-only enzyme, 0 = enzyme-free background
# Chain of Intestinal-type alkaline phosphatase (Homo sapiens) (P09923 whole entry, looked up): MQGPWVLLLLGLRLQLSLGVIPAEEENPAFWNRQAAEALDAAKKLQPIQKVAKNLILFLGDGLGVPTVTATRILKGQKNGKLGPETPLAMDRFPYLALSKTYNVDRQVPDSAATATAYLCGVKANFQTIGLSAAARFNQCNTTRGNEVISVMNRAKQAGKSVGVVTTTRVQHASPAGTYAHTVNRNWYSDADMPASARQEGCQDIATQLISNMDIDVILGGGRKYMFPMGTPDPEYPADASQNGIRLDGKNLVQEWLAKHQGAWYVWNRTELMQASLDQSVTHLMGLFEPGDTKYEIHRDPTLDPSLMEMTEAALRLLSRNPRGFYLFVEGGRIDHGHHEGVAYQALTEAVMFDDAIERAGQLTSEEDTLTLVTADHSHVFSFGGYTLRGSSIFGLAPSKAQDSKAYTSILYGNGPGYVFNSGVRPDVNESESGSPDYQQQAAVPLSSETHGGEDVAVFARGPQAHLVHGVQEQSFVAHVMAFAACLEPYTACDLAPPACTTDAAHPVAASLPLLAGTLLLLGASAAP
row,SMILES,activation factor
1,COC(=O)[C@]1(CC(C)C)N[C@H](c2ccc(SC3CCCCC3)cc2)[C@@H]2C(=O)N(C)C(=O)[C@@H]21,0.874 (inactive)
2,O=C(CSCc1ccccc1Cl)NNC(=O)c1ccccc1,1.25 (inactive)
3,Cc1ccc(NC(=O)c2nc[nH]c2C(=O)N[C@@H](CCCCNC(=O)OC(C)(C)C)C(=O)OC(C)(C)C)cc1,1.3 (inactive)
4,O=C(COc1ccc2c(C(F)(F)F)cc(=O)oc2c1)Nc1ccc2c(c1)OCCO2,1.02 (inactive)
5,CCCc1ccc(C(=O)COC(=O)CN2C(=O)NC3(CCCCC3C)C2=O)cc1 (centres undefined),1.11 (inactive)
6,CCCCOC(=O)Nc1sc2nc(C)cc(C)c2c1-n1cccc1,2.01 (active)
7,COc1ccc(CN2CCC(n3nccc3NC(=O)CCCc3ccccc3)CC2)cc1C,3.92 (active)
8,O=C(O)CSCc1ccc(C(=O)O)o1,0.943 (inactive)
9,CC(C)CC(=O)Nc1nnc(S(=O)(=O)N(C)c2ccc(Cl)cc2)s1,0.968 (inactive)
10,Cc1cc(C(=O)NNC(=O)c2cccc(S(=O)(=O)N3CCOCC3)c2)c2ccccc2n1,0.981 (inactive)
11,O=C(O)CCC(=O)Nc1ccc(OCC2CCCO2)cc1 (centres undefined),0.853 (inactive)
12,CC1=C(C(=O)NC2CC(C)(C)Cc3c2cnn3-c2ccc(C)cc2)OCCO1 (centres undefined),1.1 (inactive)
13,CC(C)CCn1c(=O)c2c(nc3n2CCCN3Cc2ccccc2)n(C)c1=O,0.846 (inactive)
14,COc1cc(NC(=O)NCC2CCN(Cc3ccc(C)cc3)CC2)cc(OC)c1OC,2.12 (active)
15,CCn1nc(NC(=O)c2ccco2)c2cc3ccc(C)cc3nc21,1.16 (inactive)
16,Cc1cccc(NC(=O)c2nc[nH]c2C(=O)NCC(=O)OCc2ccccc2)c1,1.09 (inactive)
17,O=C(NNC(=S)NCc1ccccc1)c1ccc(OC(F)F)cc1,0.898 (inactive)
18,Cn1cc(S(=O)(=O)N2CCN(c3ccc(F)cc3)CC2)c(=O)n(C)c1=O,1.04 (inactive)
19,Nc1ncnc2c1ncn2[C@@H]1O[C@H](CNCc2cccn2-c2nccs2)[C@@H](O)[C@H]1O,0.901 (inactive)
20,CN1CCN(Cc2c(C(=O)N3CCc4ccccc4C3)nc3ccc(Cl)cn23)CC1,1.33 (inactive)
21,Cc1ccc(OCCCCN2CCCCC2)c(Br)c1,1.08 (inactive)
22,CN(C)NC(=O)c1csnc1-c1c(Cl)cccc1Cl,1.14 (inactive)
23,COc1ccc(C(=O)N(Cc2ccccc2)c2ccc(C)cc2)cc1S(=O)(=O)N1CCOCC1,0.94 (inactive)

row,SMILES,activation factor
1,O=C(Nc1cccc(-c2cccc(Cl)c2)c1)C1CCN(C2CCC2)CC1,4.26 (active)
2,CCCCc1c(O)nc2n(c1=O)CCS2,0.971 (inactive)
3,CC(NCC(=O)Nc1cc(Cl)cc(Cl)c1)c1ccccc1 (centres undefined),1.03 (inactive)
4,COC(=O)Nc1sc2nc(C)cc(C)c2c1-n1cccc1,0.984 (inactive)
5,COc1cc(/C=N/NC(=O)c2cc(-c3ccccc3C)nc3ccccc23)cc(OC)c1O,0.992 (inactive)
6,O=[N+]([O-])c1ccc2nc(-c3ccccn3)[nH]c2c1,1.4 (inactive)
7,CC(=O)Oc1c(C(=O)c2nnc(C)o2)c(=O)n(Cc2ccccc2)c2ccccc12,1.07 (inactive)
8,Cc1ccccc1C(=O)NCC(c1ccco1)N1CCc2ccccc21 (centres undefined),0.802 (inactive)
9,Cc1ccc(CNCc2ccc3c(c2)OCO3)c(C)c1,1.06 (inactive)
10,CC(C)(C)OC(=O)NCCCCCNC(=O)c1[nH]cnc1C(=O)Nc1nccs1,2.41 (active)
11,Cc1ccc(NC(=O)c2cc(-c3ccccc3O)n[nH]2)cc1C,2.39 (active)
12,CCCCCc1c(C)nc(N2CCN(Cc3ccc4c(c3)OCO4)CC2)[nH]c1=O,0.962 (inactive)
13,Cc1ccc(O)c(-c2cc(C(=O)Nc3c(C)n(C)n(-c4ccccc4)c3=O)[nH]n2)c1,1.84 (inactive)
14,CN=C(Nc1cccc(S(=O)(=O)N2CCOCC2)c1)c1ccccc1,0.956 (inactive)
15,COc1ccc(NC(=O)CC2C(=O)OCC3CCCCN32)cc1Cl (centres undefined),1.01 (inactive)
16,COc1cccc(/C=N/NC(=O)c2[nH]nc3c2CCc2ccccc2-3)c1O,2.64 (active)
17,CC(=O)NC1C(Oc2ccc(C=O)cc2)OC(COC(C)=O)C(OC(C)=O)C1OC(C)=O (centres undefined),1.03 (inactive)
18,CCCc1cc(=O)[nH]c(SCC(=O)Nc2ccc(C(=O)Nc3ccccc3OC)cc2)n1,1.04 (inactive)
19,CC(C)c1ccc(NC2CCCN(C(=O)c3ccncc3)C2)cc1 (centres undefined),0.926 (inactive)
20,CC(C)=CCN1CCN(Cc2cc3ccccc3[nH]2)CC1CCO (centres undefined),1.13 (inactive)
21,CN1CCN(CC(O)COCc2ccc3c(c2)OCO3)CC1 (centres undefined),0.998 (inactive)
22,C#CCOCCOCCOCCNc1nc(N2CCN(C(=O)CCCCCCCCCCNC(=O)[C@H](CCCCN)n3cc(C)nn3)CC2)nc(N2CCN(C(=O)CCCCCCCCCCNC(=O)[C@H](CO)n3cc(CCCSC)nn3)CC2)n1,1.1 (inactive)
23,Cc1ccc(CNC(=O)c2ccccc2CCc2ccccc2)cc1,0.921 (inactive)

row,SMILES,activation factor
1,Cc1ccccc1NC(=O)Cn1cc(C(=O)C2CC2)c2ccccc21,1.02 (inactive)
2,O=C(Nc1sc2c(c1-c1nc3ccccc3[nH]1)CCCC2)C1CC1,1.06 (inactive)
3,CN1CCc2c(sc3c2c(NCc2ccco2)nc2nnnn23)C1,1.04 (inactive)
4,O=C(N/N=C/c1ccc(Br)o1)c1cncc(Br)c1,1.05 (inactive)
5,C=CCOc1cccc(CNn2cn[nH]c2=S)c1,0.895 (inactive)
6,O=C(c1cc(COc2c(F)cccc2F)on1)N1CCSCC1,1.07 (inactive)
7,C[C@H](NC(=O)c1nc[nH]c1C(=O)NCC(=O)OC(C)(C)C)c1ccccc1,1.32 (inactive)
8,CN(Cc1nc2ccc(F)cc2[nH]1)Cc1nc(CC2CC2)no1,0.896 (inactive)
9,Cn1c(N)c(C(=O)COC(=O)c2ccccc2NCc2ccco2)c(=O)n(C)c1=O,1.07 (inactive)
10,Cc1cn(C2C=CC(CO)O2)c(=O)[nH]c1=O (centres undefined),0.925 (inactive)
11,OCCCN1c2ccccc2Nc2nnc(-c3ccccc3)cc21,2.48 (active)
12,Cc1ccccc1N1C(=O)C(Oc2ccc(Cl)cc2)C1CNCC1CCCO1 (centres undefined),0.957 (inactive)
13,Cc1cc(=O)n2nc(N3CCCC(C(=O)NCc4cccc(Cl)c4)C3)sc2n1 (centres undefined),1.28 (inactive)
14,CCc1ccc(S(=O)(=O)Nc2ccc(C)c(NS(C)(=O)=O)c2)cc1,0.919 (inactive)
15,CCN=c1sc(C(=O)Nc2ccccc2)c(C)n1CC,1.04 (inactive)
16,CCC(=O)Nc1ccc(C(=O)NNC(=O)c2ccc(Cl)cc2)cc1,1.31 (inactive)
17,CCCN=C1NC(=O)C(CC(=O)NCCc2ccc(OC)c(OC)c2)S1 (centres undefined),1.04 (inactive)
18,COc1cc(CN2CCC(n3nccc3NC(=O)CCCc3ccccc3)CC2)ccc1O,1.47 (inactive)
19,O=C(NCc1ccccn1)Nc1ccc(Cl)cc1,1.08 (inactive)
20,COc1ccccc1N(C)S(=O)(=O)c1ccc(C(=O)N2CCC(C(N)=O)CC2)cc1,0.887 (inactive)
21,Cc1ccc(NC(=O)CN2C(=O)NC(C)(c3ccc(Cl)cc3)C2=O)c(Br)c1 (centres undefined),1 (inactive)
22,Cc1cc(C)cc(N(CC(=O)Nc2c(C)n(C)n(-c3ccccc3)c2=O)S(C)(=O)=O)c1,0.988 (inactive)
23,C[C@H](NC(=O)c1[nH]cnc1C(=O)Nc1nccs1)c1ccccc1,2.51 (active)

row,SMILES,activation factor
1,CC(NC(=O)C(=O)Nc1nccs1)c1ccccc1 (centres undefined),1.05 (inactive)
2,O=C(O)CSC(NC(=O)c1cccnc1)(C(F)(F)F)C(F)(F)F,0.961 (inactive)
3,CNC(=O)CN1C(=O)NC(c2ccccc2)(c2ccccc2)C1=O,1.05 (inactive)
4,CCCN(CCC)CC(O)COc1ccccc1C(=O)Nc1ccccc1 (centres undefined),0.915 (inactive)
5,CCCOCC(O)CC(CC)C(=O)NNC(=S)Nc1ccccc1 (centres undefined),2.11 (active)
6,CN(c1ccccc1)S(=O)(=O)c1cccc(NC(=O)Cc2ccc(Cl)cc2)c1,1.01 (inactive)
7,Cc1ccc(O)c(-c2cc(C(=O)NCc3ccccc3)[nH]n2)c1,2.06 (active)
8,Cc1cc(C)c2c(-n3cccc3)c(NC(=O)OCc3ccccc3)sc2n1,1.11 (inactive)
9,COc1cc(/C=N\NC(=O)C2C(=O)NCC2c2ccccc2)cc(OC)c1O (centres undefined),0.911 (inactive)
10,O=S(=O)(CCc1nc2ccccc2o1)c1ccc(Cl)cc1,0.959 (inactive)
11,CCOc1ccc(NC(=O)CSc2nncn2C)cc1,3.82 (active)
12,CN(C)C(CNC(=O)c1cccc(C#N)c1)c1ccco1 (centres undefined),0.873 (inactive)
13,CC(C)NC(=O)NCCCCCCS(C)=O (centres undefined),1.08 (inactive)
14,CN(C)C(=O)c1cccn(Cc2cccc(C(F)(F)F)c2)c1=O,1.24 (inactive)
15,N#Cc1ccccc1CN1C(=O)S/C(=C/c2cccn2-c2cccc(C(=O)O)c2)C1=O,1.06 (inactive)
16,C1CC1Cc1noc(CN2CCN(CC3CC3)CC2)n1,1.06 (inactive)
17,Cc1cc(C)c(C#N)c(SCC(=O)N(CC(C)C)C2CCS(=O)(=O)C2)n1 (centres undefined),0.97 (inactive)
18,CC(C)n1cnc2c(NCc3ccccc3)cc(N[C@@H](CO)Cc3ccccc3)cc21,0.984 (inactive)
19,Oc1cccc(/C=N/Nc2ccc(Cl)nn2)c1O,2.16 (active)
20,COc1cccc(-c2cccc(NC(=O)C3CCN(C4CCC4)CC3)c2)c1,1.23 (inactive)
